Results filed as inconclusive are left out. Calls of active or inactive are those of the source. The calls were made as follows, unless noted: active = hit-call score of the fitted dose curve at least 0.9, where 1 is the maximum; inactive = score below 0.9.
Columns and labels:
[1] = target: Estrogen-related receptor gamma (Homo sapiens) (UniProt P62508); assay: ATG_ERRg_TRANS: Attagene TRANS-FACTORIAL HepG2 Assay for human Estrogen-Related Receptor gamma (ERRg) (AID 2282977; active = hit-call score of the fitted dose curve at least 0.9, where 1 is the maximum;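 also: hits increase reporter signal over DMSO so potencies reflect activators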); conditions: HepG2 Attagene TRANS reporter, ERRg transactivation
Procedure, shortened: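 HepG2 cells transiently transfected with multiplexed GAL4-UAS reporter units driven by chimeric NR-Gal4 proteins; 24 h exposure. Reporter mRNA quantified by RT-PCR, fluorescent labelling, HpaI digestion and capillary electrophoresis; gain of signal vs DMSO.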

[2] = target: Glucocorticoid receptor (Homo sapiens) (UniProt P04150); assay: ATG_GR_TRANS: Attagene TRANS-FACTORIAL HepG2 Assay for human Glucocorticoid Receptor (GR) (AID 2282978; active = hit-call score of the fitted dose curve at least 0.9, where 1 is the maximum;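 also: activators score as hits since higher reporter transcript over DMSO is fitted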); conditions: HepG2 Attagene TRANS GR reporter, mRNA transcription
Procedure, shortened: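 HepG2 transient transfection, multiple reporter units, GAL4-UAS under NR-GAL4 chimera control. 24 h treatment. Reporter mRNA by RT-PCR/CE fluorescence, DMSO as negative control.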

[3] = target: Bile acid receptor (Homo sapiens) (UniProt Q96RI1); assay: ATG_FXR_TRANS: Attagene TRANS-FACTORIAL HepG2 Assay for Farnesoid X Receptor (FXR) (AID 2282979; active = hit-call score of the fitted dose curve at least 0.9, where 1 is the maximum;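 also: hits raise reporter mRNA above DMSO so AC50 marks FXR activation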); conditions: HepG2 Attagene TRANS FXR-GAL4 reporter transcription
Procedure, shortened: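 HepG2 cells transiently transfected with reporter constructs in which a chimeric FXR-GAL4 protein drives a GAL4-UAS reporter; 24 h compound exposure. Reporter mRNA measured by RT-PCR, FAM labelling, HpaI digestion and capillary electrophoresis; gain-of-signal versus DMSO.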

[4] = ATG_M_06_TRANS: Attagene TRANS-FACTORIAL HepG2 Assay for M06 Transcription Factor (Internal Marker) (AID 2282983; active = hit-call score of the fitted dose curve at least 0.9, where 1 is the maximum;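 also: reporter transcript level by RT-PCR then capillary electrophoresis fluorescence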); conditions: HepG2 Attagene TRANS M06 internal marker reporter
Procedure, shortened: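 HepG2 cells transiently transfected with multiplexed GAL4-UAS reporter transcription units; after 24 h compound exposure, reporter mRNA measured by RT-PCR, FAM-labelled primer extension, HpaI digestion and capillary electrophoresis. Gain-of-signal fitted versus DMSO baseline; background control readout.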

[5] = ATG_M_32_TRANS: Attagene TRANS-FACTORIAL HepG2 Assay for M32 Transcription Factor (Internal Marker) (AID 2282984; active = hit-call score of the fitted dose curve at least 0.9, where 1 is the maximum); conditions: HepG2 Attagene TRANS M32 internal marker reporter
Procedure, shortened: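 Measures reporter mRNA induction in human HepG2 liver cells after 24 h chemical treatment. Transcripts from transiently transfected GAL4-UAS reporter units are amplified, fluorescently labelled and sized by capillary electrophoresis; gain of signal relative to DMSO.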

[6] = target: Transcriptional activator Myb (Homo sapiens) (UniProt P10242); assay: ATG_Myb_CIS: Attagene CIS-FACTORIAL HepG2 Assay for human Myeloblastosis (Myb) Proto-Oncogene Transcription Factor (AID 2282986); conditions: HepG2 Attagene CIS-FACTORIAL Myb reporter transcription; actives raise or lower the signal
Procedure, shortened: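 Multiplexed cis-reporter system in HepG2: transient transfection, 24 h treatment, mRNA readout by RT-PCR and capillary electrophoresis. Both increases and decreases are scored versus DMSO negative control.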

[7] = target: Nuclear respiratory factor 1 (Homo sapiens) (UniProt Q16656); assay: ATG_NRF1_CIS: Attagene CIS-FACTORIAL HepG2 Assay for human Nuclear Respiratory Factor 1 (NRF1) Orphan Gene (AID 2282987); conditions: HepG2 NRF1 cis-element reporter, Attagene multiplex; actives raise or lower the signal
Procedure, shortened: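 Endogenous factor activity was captured via cis-element-driven reporter transcripts in HepG2 cells. Following 24 h chemical treatment, transcripts were quantified by RT-PCR and capillary electrophoresis.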

[8] = ATG_NFI_CIS: Attagene CIS-FACTORIAL HepG2 Assay for human Nuclear Factor I (NFI) (AID 2282989); conditions: HepG2 cis-regulatory reporter, NFI response element transcription; actives raise or lower the signal
Procedure, shortened: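 Transfected HepG2 liver cells, exposed 24 h, supplied total RNA for oligo(dT) reverse transcription and reporter-specific PCR. Labelled, HpaI-cut fragments were sized by capillary electrophoresis; DMSO set the baseline for bidirectional fitting.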

[9] = target: Myc proto-oncogene protein (Homo sapiens) (UniProt P01106); assay: ATG_Myc_CIS: Attagene CIS-FACTORIAL HepG2 Assay for human Myelocytomatosis (Myc) Proto-Oncogene Transcription Factor (AID 2282990); conditions: HepG2, Attagene cis-reporter transcription factor activity; actives raise or lower the signal
Procedure, shortened: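 HepG2, transient MRTU transfection (cis promoters, endogenous TFs); 24 h dosing; TriZol RNA → oligo(dT) RT → PCR → 6-FAM primer extension → HpaI cut → CE. Bidirectional fit vs DMSO.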

[10] = ATG_NF_kB_CIS: Attagene CIS-FACTORIAL HepG2 Assay for human Nuclear Factor Kappa B (NF-kB) (AID 2282991); conditions: HepG2 Attagene cis-factorial NF-kB reporter mRNA; actives raise or lower the signal
Procedure, shortened: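 After 24 h compound incubation, transfected HepG2 cells yield total RNA; reporter cDNA is PCR-amplified, end-labelled with 6-FAM, HpaI-digested and analysed on a genetic analyser. Endogenous factor activity, DMSO-referenced bidirectional fit.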

[11] = ATG_NRF2_ARE_CIS: Attagene CIS-FACTORIAL HepG2 Assay for human Nuclear Factor Erythroid 2 Related Factor 2 (NFR2) response to Antioxidant Response Elements (ARE) (AID 2282992); conditions: HepG2 Attagene ARE/NRF2 reporter, transcription factor activity; actives raise or lower the signal;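 as to AC50: reporter mRNA level measured by RT-PCR and capillary electrophoresis fluorescence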
Procedure, shortened: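 Cis-factorial assay: transfected HepG2 reporter library, 24 h dosing, mRNA readout via RT-PCR/CE; DMSO-referenced bidirectional analysis.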

[12] = ATG_Oct_MLP_CIS: Attagene CIS-FACTORIAL HepG2 Assay for human Octamer-Binding Transcription Factor (Oct) (AID 2282993); conditions: HepG2 Attagene cis-factorial Oct reporter, mRNA; actives raise or lower the signal
Procedure, shortened: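 Using HepG2 cells bearing transfected cis-reporter constructs, mRNA induction was read after 24 h by fluorescent RT-PCR and capillary electrophoresis, with DMSO defining baseline for gain- or loss-of-signal fits.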

[13] = target: Cellular tumor antigen p53 (Homo sapiens) (UniProt P04637); assay: ATG_p53_CIS: Attagene CIS-FACTORIAL HepG2 Assay for human p53 Transcription Factor (AID 2282994); conditions: HepG2 p53 cis-element reporter, Attagene mRNA; actives raise or lower the signal
Procedure, shortened: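 Using HepG2 hepatoma cells carrying cis-acting multiplexed reporters, mRNA induction is detected after a 24 h exposure. Gain- and loss-of-signal responses are fitted relative to DMSO-treated cells.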

[14] = target: Oxysterols receptor LXR-alpha (Homo sapiens) (UniProt Q13133); assay: ATG_LXRa_TRANS: Attagene TRANS-FACTORIAL HepG2 Assay for human Liver X Receptor alpha (LXRa) (AID 2282980; active = hit-call score of the fitted dose curve at least 0.9, where 1 is the maximum); conditions: HepG2 Attagene TRANS reporter, LXRa transactivation
Procedure, shortened: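 HepG2 cells were transiently transfected with multiplexed reporter units driven by chimeric LXRa–GAL4 fusion proteins, then dosed for 24 h. Reporter mRNA was quantified by RT-PCR, fluorescent labelling and capillary electrophoresis; gain of signal fitted against DMSO baseline.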

[15] = target: Oxysterols receptor LXR-beta (Homo sapiens) (UniProt P55055); assay: ATG_LXRb_TRANS: Attagene TRANS-FACTORIAL HepG2 Assay for human Liver X Receptor beta (LXRb) (AID 2282981; active = hit-call score of the fitted dose curve at least 0.9, where 1 is the maximum); conditions: HepG2 Attagene TRANS GAL4-LXRb reporter, mRNA
Procedure, shortened: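 Transient transfection HepG2 (multiplexed RTUs, GAL4-UAS); NR-Gal4 chimera; 24 h exposure; RNA → RT-PCR → 6-FAM primer extension → HpaI → CE; increase vs DMSO.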

[16] = target: Hepatocyte nuclear factor 4-alpha (Homo sapiens) (UniProt P41235); assay: ATG_HNF4a_TRANS: Attagene TRANS-FACTORIAL HepG2 Assay for human Hepatocyte Nuclear Factor 4 alpha (HNF4a) (AID 2282982; active = hit-call score of the fitted dose curve at least 0.9, where 1 is the maximum); conditions: HepG2 HNF4a transactivation reporter, mRNA readout
Procedure, shortened: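 Readout is fluorescent reporter-transcript fragments resolved by capillary electrophoresis after RT-PCR from HepG2 cells dosed for 24 h. Cells carried transfected GAL4-UAS reporter constructs measuring exogenous NR-GAL4 chimera activity; DMSO served as baseline.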

[17] = target: Nuclear receptor subfamily 4 group A member 2 (Homo sapiens) (UniProt P43354); assay: ATG_NURR1_TRANS: Attagene TRANS-FACTORIAL HepG2 Assay for human Nuclear Receptor Related Protein 1 (NURR1) (AID 2282985; active = hit-call score of the fitted dose curve at least 0.9, where 1 is the maximum); conditions: HepG2 Attagene TRANS reporter, mRNA readout
Procedure, shortened: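 Transient transfection of HepG2, human liver cells, with multiple GAL4-UAS reporter transcription units. Cells dosed 24 h, RNA isolated, reverse-transcribed, PCR-amplified, FAM-labelled, HpaI-digested, sized by capillary electrophoresis. DMSO served as negative control.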

Chain of Oxysterols receptor LXR-beta (Homo sapiens) (P55055 whole entry, looked up, the tested form may be a part): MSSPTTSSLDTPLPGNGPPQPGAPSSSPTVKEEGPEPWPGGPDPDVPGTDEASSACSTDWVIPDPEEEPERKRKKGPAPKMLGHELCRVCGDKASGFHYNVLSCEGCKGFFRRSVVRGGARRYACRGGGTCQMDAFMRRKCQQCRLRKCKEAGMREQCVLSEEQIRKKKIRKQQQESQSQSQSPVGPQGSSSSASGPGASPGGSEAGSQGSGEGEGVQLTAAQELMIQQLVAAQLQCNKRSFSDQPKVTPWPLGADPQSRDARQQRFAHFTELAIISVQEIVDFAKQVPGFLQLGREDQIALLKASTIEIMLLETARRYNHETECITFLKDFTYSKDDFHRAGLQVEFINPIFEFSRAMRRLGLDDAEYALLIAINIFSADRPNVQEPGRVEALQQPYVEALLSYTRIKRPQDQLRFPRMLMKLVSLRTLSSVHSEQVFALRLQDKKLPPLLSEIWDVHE
Chain of Cellular tumor antigen p53 (Homo sapiens) (P04637 whole entry, looked up): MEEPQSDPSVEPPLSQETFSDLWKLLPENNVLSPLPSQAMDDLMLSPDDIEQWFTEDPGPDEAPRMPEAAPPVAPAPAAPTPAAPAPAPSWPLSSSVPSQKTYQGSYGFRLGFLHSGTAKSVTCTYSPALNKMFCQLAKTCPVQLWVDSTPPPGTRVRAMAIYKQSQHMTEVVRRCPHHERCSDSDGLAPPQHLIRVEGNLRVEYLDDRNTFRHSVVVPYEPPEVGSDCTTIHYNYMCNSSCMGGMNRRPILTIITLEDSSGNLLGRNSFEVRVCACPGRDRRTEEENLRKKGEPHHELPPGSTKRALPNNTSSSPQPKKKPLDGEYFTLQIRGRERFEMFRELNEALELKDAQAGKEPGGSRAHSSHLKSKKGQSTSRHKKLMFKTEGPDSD
Chain of Transcriptional activator Myb (Homo sapiens) (P10242 whole entry, looked up): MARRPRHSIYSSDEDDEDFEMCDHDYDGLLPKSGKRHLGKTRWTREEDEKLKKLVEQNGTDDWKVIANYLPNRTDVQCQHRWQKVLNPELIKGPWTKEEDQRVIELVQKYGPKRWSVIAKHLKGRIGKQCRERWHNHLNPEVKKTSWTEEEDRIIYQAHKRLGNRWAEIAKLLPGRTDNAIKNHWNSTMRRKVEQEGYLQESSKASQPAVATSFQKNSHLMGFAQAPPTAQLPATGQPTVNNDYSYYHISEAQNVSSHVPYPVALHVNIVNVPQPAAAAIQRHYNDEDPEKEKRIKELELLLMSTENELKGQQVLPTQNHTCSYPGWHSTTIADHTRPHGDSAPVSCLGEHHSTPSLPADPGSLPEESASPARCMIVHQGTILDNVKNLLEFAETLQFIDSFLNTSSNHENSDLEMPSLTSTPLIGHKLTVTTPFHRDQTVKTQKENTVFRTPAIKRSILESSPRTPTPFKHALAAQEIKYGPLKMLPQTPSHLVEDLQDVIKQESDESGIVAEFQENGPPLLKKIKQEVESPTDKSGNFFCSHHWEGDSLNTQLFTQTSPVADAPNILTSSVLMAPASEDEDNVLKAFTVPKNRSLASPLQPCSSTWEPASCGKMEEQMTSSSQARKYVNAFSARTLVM
Chain of Nuclear respiratory factor 1 (Homo sapiens) (Q16656 whole entry, looked up): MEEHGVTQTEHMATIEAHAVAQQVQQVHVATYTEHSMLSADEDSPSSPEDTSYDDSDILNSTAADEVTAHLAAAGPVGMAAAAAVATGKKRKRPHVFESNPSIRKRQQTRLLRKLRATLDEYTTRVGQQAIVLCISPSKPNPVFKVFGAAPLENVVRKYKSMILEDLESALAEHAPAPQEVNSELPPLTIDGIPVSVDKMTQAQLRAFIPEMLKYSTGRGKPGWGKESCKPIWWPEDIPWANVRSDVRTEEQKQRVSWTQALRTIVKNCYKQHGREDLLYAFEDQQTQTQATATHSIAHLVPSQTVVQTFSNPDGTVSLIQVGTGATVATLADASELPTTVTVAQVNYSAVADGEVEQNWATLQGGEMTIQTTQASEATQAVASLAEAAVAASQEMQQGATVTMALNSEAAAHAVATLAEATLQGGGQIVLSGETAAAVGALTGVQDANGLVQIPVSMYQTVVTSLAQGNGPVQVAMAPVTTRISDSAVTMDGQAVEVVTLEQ
Chain of Estrogen-related receptor gamma (Homo sapiens) (P62508 whole entry, looked up, the tested form may be a part): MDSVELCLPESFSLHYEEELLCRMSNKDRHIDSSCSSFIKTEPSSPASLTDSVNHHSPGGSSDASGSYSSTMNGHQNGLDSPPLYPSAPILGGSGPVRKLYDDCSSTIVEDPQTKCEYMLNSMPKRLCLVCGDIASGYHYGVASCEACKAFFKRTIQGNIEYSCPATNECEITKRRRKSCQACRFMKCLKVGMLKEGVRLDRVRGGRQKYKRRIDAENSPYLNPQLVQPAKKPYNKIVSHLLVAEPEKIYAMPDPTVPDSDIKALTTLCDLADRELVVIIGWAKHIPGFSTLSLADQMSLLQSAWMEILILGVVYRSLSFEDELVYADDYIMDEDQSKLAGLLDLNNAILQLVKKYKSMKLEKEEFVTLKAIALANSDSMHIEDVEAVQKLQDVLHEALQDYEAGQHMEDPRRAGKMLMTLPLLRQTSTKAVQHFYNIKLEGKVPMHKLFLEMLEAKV
Chain of Myc proto-oncogene protein (Homo sapiens) (P01106 whole entry, looked up): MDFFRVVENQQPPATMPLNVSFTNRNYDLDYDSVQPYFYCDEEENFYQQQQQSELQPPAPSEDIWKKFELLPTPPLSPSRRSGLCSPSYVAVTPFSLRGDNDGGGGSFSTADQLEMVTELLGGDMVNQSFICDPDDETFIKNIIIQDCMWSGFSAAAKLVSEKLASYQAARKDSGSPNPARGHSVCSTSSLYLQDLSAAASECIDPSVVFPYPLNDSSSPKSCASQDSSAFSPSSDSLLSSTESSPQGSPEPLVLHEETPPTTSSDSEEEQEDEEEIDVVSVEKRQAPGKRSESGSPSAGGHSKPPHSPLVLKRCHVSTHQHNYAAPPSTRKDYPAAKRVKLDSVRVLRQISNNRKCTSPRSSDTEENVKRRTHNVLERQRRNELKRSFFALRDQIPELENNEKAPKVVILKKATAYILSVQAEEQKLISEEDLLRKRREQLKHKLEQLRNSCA
Chain of Nuclear receptor subfamily 4 group A member 2 (Homo sapiens) (P43354 whole entry, looked up, the tested form may be a part): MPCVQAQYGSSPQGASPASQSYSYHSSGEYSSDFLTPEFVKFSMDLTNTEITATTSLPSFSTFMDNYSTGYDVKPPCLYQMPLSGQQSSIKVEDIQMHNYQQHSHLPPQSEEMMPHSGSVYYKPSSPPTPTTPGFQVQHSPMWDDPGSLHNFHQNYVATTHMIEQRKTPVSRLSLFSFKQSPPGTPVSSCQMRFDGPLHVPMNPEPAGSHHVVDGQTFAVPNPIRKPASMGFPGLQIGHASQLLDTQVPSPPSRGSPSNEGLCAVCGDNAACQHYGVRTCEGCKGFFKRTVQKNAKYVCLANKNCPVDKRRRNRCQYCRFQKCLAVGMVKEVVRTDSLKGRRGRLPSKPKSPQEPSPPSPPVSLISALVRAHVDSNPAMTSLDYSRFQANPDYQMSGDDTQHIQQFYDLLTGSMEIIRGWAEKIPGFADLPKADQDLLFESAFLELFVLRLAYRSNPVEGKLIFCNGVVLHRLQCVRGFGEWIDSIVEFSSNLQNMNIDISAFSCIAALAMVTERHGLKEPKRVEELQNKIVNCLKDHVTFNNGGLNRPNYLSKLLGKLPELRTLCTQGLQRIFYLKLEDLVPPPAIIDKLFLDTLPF
Chain of Hepatocyte nuclear factor 4-alpha (Homo sapiens) (P41235 whole entry, looked up, the tested form may be a part): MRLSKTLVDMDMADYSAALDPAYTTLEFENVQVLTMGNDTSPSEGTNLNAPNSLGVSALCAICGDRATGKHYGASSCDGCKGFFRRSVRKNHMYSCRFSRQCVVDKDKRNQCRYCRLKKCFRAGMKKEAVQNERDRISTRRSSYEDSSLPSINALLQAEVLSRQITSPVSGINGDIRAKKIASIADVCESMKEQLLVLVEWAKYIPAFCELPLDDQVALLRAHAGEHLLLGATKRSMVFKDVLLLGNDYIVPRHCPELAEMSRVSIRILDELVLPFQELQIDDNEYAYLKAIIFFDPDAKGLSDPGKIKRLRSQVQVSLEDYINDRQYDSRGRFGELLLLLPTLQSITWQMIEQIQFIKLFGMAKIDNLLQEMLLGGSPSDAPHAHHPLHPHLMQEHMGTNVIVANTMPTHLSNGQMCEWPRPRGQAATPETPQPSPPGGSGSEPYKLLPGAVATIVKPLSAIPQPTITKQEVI
Chain of Oxysterols receptor LXR-alpha (Homo sapiens) (Q13133 whole entry, looked up, the tested form may be a part): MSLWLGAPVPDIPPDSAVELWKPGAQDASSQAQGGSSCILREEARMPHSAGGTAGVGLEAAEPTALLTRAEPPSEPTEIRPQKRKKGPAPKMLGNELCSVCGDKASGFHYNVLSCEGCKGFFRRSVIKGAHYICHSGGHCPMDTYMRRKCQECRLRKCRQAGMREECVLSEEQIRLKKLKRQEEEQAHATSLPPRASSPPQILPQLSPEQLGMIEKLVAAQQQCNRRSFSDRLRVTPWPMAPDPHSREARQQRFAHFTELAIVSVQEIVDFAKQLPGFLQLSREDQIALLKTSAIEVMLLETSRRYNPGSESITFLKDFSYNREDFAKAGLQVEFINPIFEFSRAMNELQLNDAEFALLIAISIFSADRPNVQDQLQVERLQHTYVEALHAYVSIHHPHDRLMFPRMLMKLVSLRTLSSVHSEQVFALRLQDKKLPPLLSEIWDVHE
Chain of Bile acid receptor (Homo sapiens) (Q96RI1 whole entry, looked up, the tested form may be a part): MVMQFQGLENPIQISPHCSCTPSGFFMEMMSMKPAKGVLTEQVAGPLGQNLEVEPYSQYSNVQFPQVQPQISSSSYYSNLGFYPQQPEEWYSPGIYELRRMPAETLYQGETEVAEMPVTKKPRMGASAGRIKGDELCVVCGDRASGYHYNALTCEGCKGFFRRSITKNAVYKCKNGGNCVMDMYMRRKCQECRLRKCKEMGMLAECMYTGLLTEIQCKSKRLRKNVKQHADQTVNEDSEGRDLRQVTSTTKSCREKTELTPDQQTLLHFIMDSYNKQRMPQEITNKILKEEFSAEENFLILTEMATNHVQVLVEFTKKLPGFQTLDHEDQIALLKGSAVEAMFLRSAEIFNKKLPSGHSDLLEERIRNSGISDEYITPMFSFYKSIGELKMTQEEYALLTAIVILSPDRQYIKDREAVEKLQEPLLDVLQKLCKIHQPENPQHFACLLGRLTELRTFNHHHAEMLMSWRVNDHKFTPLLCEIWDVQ

Structure (SMILES)	outcome [1]	outcome [2]	outcome [3]	outcome [4]	outcome [5]	outcome [6]	outcome [7]	outcome [8]	outcome [9]	outcome [10]	outcome [11]	outcome [12]	outcome [13]	outcome [14]	outcome [15]	outcome [16]	outcome [17]	AC50 [11]
CCCCCCCCOS(=O)(=O)O	inactive	inactive	inactive	inactive	inactive	inactive	inactive	inactive	inactive	inactive	inactive	inactive	inactive					
CCOCC(C)O (stereo not given)	inactive				inactive	inactive	inactive	inactive	inactive		inactive	inactive		inactive	inactive	inactive	inactive	
Cc1cccc(O)c1	inactive	inactive			inactive	inactive	inactive	inactive	inactive	inactive	inactive	inactive	inactive				inactive	
N#CCCCC(C#N)CCC#N (stereo not given)	inactive			inactive		inactive	inactive	inactive	inactive	inactive	inactive	inactive	inactive	inactive	inactive		inactive	
ClCCOCCOCCCl	inactive					inactive	inactive	inactive	inactive			inactive			inactive	inactive	inactive	54.7 µM (active)

Source: PubChem BioAssay (EPA / NIEHS)
